What all share (format): functional
Experiment [1] concerns the target Solute carrier family 2, facilitated glucose transporter member 1 (Homo sapiens) (UniProt P11166). Kind of experiment: ST_JUDE_LEISH: Cytotoxicity at 2uM final concentration against transgenic Leishmania Mexicana promastigotes LmGLUT1 that are glucose transport deficient and complemented with the human glucose transporter GLUT1. Activity is measured by DNA content using SYBR green in vitro.

The target of experiment [2] is Hexose transporter 1 (Plasmodium falciparum) (UniProt O97467). The experiment is described as follows: ST_JUDE_LEISH: Cytotoxicity at 2uM final concentration against transgenic Leishmania Mexicana promastigotes LmPfHT that are glucose transport deficient and complemented with the Plasmodium falciparum hexose transporter. Activity is measured by DNA content using SYBR green in vitro.

Experiment [3] addresses Glucose transporter (Leishmania mexicana) (UniProt O61059). Kind of experiment: ST_JUDE_LEISH: Cytotoxicity at 2uM final concentration against transgenic Leishmania Mexicana promastigotes LmGT2 that are glucose transport deficient and complemented with the L. Mexicana glucose transporter 2. Activity is measured by DNA content using SYBR green in vitro.

Drawing on ChEMBL document CHEMBL3433997, “St. Jude Leishmania screening dataset” (2016), this text covers inhibition for 50 molecules.

SMILES strings stand for the structures. “And” between values parts separate entries of the source, which are not always exact repeats. Equal entries are not always repeated.

Sequence of Solute carrier family 2, facilitated glucose transporter member 1 (Homo sapiens) (P11166 whole entry): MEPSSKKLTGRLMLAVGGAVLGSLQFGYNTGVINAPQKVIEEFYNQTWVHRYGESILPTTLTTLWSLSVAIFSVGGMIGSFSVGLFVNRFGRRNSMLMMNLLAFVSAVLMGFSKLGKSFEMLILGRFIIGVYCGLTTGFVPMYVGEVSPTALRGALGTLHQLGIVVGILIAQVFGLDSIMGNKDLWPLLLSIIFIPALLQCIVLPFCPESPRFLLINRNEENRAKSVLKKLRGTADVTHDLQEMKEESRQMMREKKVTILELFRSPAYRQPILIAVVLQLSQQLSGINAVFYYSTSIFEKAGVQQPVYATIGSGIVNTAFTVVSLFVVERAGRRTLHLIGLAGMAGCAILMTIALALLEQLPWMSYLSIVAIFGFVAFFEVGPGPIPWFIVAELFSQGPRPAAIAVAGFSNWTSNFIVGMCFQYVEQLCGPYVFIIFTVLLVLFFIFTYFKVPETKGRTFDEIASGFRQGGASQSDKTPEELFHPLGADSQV

`COC(=O)c1sccc1NC(=S)NC1CCC(CN2CCC(c3c[nH]c4ccccc34)CC2)CC1` (stereo not given): the inhibition (usually the change of the read-out against control, counted positive when it falls) in experiment [1] was 4.17% and 2.22%; in experiment [2] it was 3.81% and 3.47%; in experiment [3], 0.42% and 1.38%.

As for `CCCCCCCSc1ccc(CC(C)NCC(O)c2cccc(Cl)c2)cc1` (stereo not given), the figures for the inhibition in experiment [1], in experiment [2] and in experiment [3] were 4.14%, 4.49% and 4.37%, respectively.

For the molecule `CC[C@H]1CN2CC[C@H]1C[C@H]2[C@H](O)c1cc(/C=C/c2ccccc2)nc2ccc(OC)cc12`, the inhibition in experiment [1] is 0.9%; in experiment [2], -0.83%; in experiment [3], -0.2%.

Regarding `CCOC(C(=O)OCC1CCCN(C)C1)(c1ccccc1)c1ccccc1` (stereo not given), the inhibition in experiment [1] worked out at 4.97%; in experiment [2], 4.46%; in experiment [3], 5.83%.

For the molecule `O=C(CCc1ccco1)NC1CCN(CC2(c3ccc(Cl)cc3)CCC2)CC1`, the values for the inhibition in experiment [1], in experiment [2] and in experiment [3] were 9.68%, 8.13% and 7.13%, respectively.

`CN(c1cc(NC(=O)c2cccs2)ccn1)C1CCN(Cc2ccccc2)CC1`: the inhibition in experiment [1] came out at 0.59%; in experiment [2], 3.13%; in experiment [3], 2.09%.

In the case of `C=C[C@H]1CN2CC[C@H]1C[C@H]2[C@H](O)c1cc(/C=C/c2ccc(F)cc2)nc2ccc(OC)cc12`, the inhibition was determined as 2.95% in experiment [1], 0.72% in experiment [2] and 2.4% in experiment [3].

On to `CC[C@H]1CN2CC[C@H]1C[C@@H]2[C@@H](O)c1cc(Cl)nc2ccc(OC)cc12`, for which the figures for the inhibition in experiment [1], in experiment [2] and in experiment [3] were 11%, 8.14% and 8.37%, respectively.

For the molecule `CC[C@H]1CN2CC[C@@H]1C[C@H]2[C@H](O)c1cc(N2CCC(c3ccccc3)CC2)nc2ccc(OC)cc12`, the inhibition in experiment [1] is 8.84%; in experiment [2], 6.56%; in experiment [3], 2.67%.

For the molecule `CC[C@H]1CN2CC[C@H]1C[C@H]2[C@H](O)c1cc(-c2ccc(F)cc2)nc2ccc(OC)cc12`, the inhibition is 0.09% in experiment [1], -0.06% in experiment [2] and 1.25% in experiment [3].

For `CC(C)CNCc1ccc(-c2cccc(CN(C(=O)NC3CCCCC3)C3CCN(Cc4ccccc4)CC3)c2)cc1`, the inhibition is 0.87% in experiment [1], -0.07% in experiment [2] and 3.1% in experiment [3].

As to `CC[C@H]1CN2CC[C@H]1C[C@H]2[C@H](O)c1cc(Cl)nc2ccc(OC)cc12`, the inhibition in experiment [1] is 2.23%; in experiment [2], 1.71%; in experiment [3], 1.61%.

`CCOC(=O)c1c(C)n(C2CCCCCC2)c2cc(Br)c(O)cc12`: the inhibition turned out to be 2.52% in experiment [1], 0.67% in experiment [2] and 4.54% in experiment [3].

In the case of `CC(=O)Nc1ccc(CN2CCC(N(C)c3cc(NC(=O)c4cccs4)ccn3)CC2)cc1`, the inhibition in experiment [1] is -1.53%; in experiment [2] it was 0.83%; in experiment [3] it was -0.48%.

Regarding `Cc1ccc(CC(C)(C)NCC(O)c2cccc(C(F)(F)F)c2)cc1` (stereo not given), the figures for the inhibition in experiment [1], in experiment [2] and in experiment [3] were 2.49%, 2.91% and 3.49%, respectively.

Take `CC[C@H]1CN2CC[C@H]1C[C@H]2[C@H](O)c1cc(/C=C/c2ccc(F)cc2)nc2ccc(OC)cc12`: the inhibition turned out to be 4.05% in experiment [1], 1.87% in experiment [2] and 2.03% in experiment [3].

As for `CCOC(=O)c1c(C)n(C2CCCCC2)c2cc(Br)c(O)cc12`, the values for the inhibition in experiment [1], in experiment [2] and in experiment [3] were -0.53%, -0.38% and -0.74%, respectively.

In the case of `CCCc1ccc2c(c1O)CCC(N(CCC)CCC)C2` (stereo not given), the inhibition in experiment [1] worked out at 2.32%; in experiment [2] it was 2.51%; in experiment [3], 2.48%.

`O=C1c2ccccc2CCC1CCN1CC=C(c2c[nH]c3ccccc23)CC1` (stereo not given): the results for the inhibition in experiment [1], in experiment [2] and in experiment [3] were 2.89%, 3.52% and 3.16%, respectively.

On to `CN(C(=O)OCc1ccccc1)C1CCC(CCN2CCC3(CC2)C(=O)NCN3c2cccc(C(F)(F)F)c2)(c2ccccc2)CC1` (stereo not given), for which the values for the inhibition in experiment [1], in experiment [2] and in experiment [3] were 2.48%, 1.12% and 2.55%, respectively.

As to `CN(c1cc(NC(=O)c2ccc(F)cc2)ccn1)C1CCN(Cc2cccc(F)c2)CC1`, the inhibition was found to be 2.51% in experiment [1], 6.07% in experiment [2] and 3.83% in experiment [3].

As to `CC(=O)C1(c2ccccc2)CCN(CCC2(c3ccc(Cl)c(Cl)c3)CN(C(=O)C3CCCCC3)CCO2)CC1` (stereo not given), the inhibition in experiment [1] stood at 4.85%; in experiment [2] it was 2.27%; in experiment [3], 3.92%.

In the case of `CC[C@H]1CN2CC[C@H]1C[C@@H]2[C@@H](OC(=O)c1ccc(Cl)cc1)c1ccnc2ccc(OC)cc12`, the inhibition in experiment [1] is 1.77%; in experiment [2] it was 0.13%; in experiment [3], -1.41%.

`CNCCN(C)C(=O)Oc1c(Br)c(C)nc(C)c1-c1ccc(Oc2ccc(OC(F)(F)F)cc2)cc1`: the figures for the inhibition in experiment [1], in experiment [2] and in experiment [3] were 2.73%, 3.16% and 5.59%, respectively.

As for `CC(Cc1ccc(NC(=O)CCCc2ccccc2)cc1)NCCc1cccc(Cl)c1` (stereo not given), the inhibition was determined as 1.2% in experiment [1], 0.72% in experiment [2] and 2.44% in experiment [3].

In the case of `Cc1cc(O)cc2c(C3CCN(CC4CCN(C(=O)/C=C/c5ccc(Cl)c(Cl)c5)CC4)CC3)c[nH]c12`, the inhibition was 0.1% in experiment [1], -0.37% in experiment [2] and 0.13% in experiment [3].

Regarding `Cc1[nH]c2ccccc2c1C1=CCN(CCCCC2(C)C(=O)Nc3cccc(F)c32)CC1` (stereo not given), the inhibition in experiment [1] was 0.46%; in experiment [2], -0.62%; in experiment [3], 0.65%.

For the molecule `CCCCCCCN1C2CCC1CC(CCOc1ccnc3ccc(OC)cc13)C2` (stereo not given), the figures for the inhibition in experiment [1], in experiment [2] and in experiment [3] were 11.4%, 8.68% and 11%, respectively.

For the molecule `O=C1COc2ccccc2N1CCN1CCC(NCc2ccc(-c3cccs3)cc2)CC1`, the inhibition is 8.28% in experiment [1], 7.16% in experiment [2] and 3.03% in experiment [3].

For the molecule `CC[C@H]1CN2CC[C@@H]1C[C@H]2[C@H](O)c1cc(-c2cccnc2)nc2ccc(OC)cc12`, the inhibition in experiment [1] is 4.01%; in experiment [2], 4.01%; in experiment [3], 4.02%.

Consider `CC(Cc1ccc(NC(=O)[C@@H](C)NCCc2cccc(Cl)c2)cc1)NCCc1cccc(Cl)c1` (stereo not given in full), for which the inhibition stood at 0.67% in experiment [1], 2.55% in experiment [2] and 2.1% in experiment [3].

For `CS(=O)(=O)Nc1ccc2[nH]cc(C3CCN(CC4CCC(NC(=O)/C=C/c5ccccc5Cl)CC4)CC3)c2c1` (stereo not given), the results for the inhibition in experiment [1], in experiment [2] and in experiment [3] were -1.96%, 1.23% and -0.23%, respectively.

Consider `CNCCCCCCc1ccc(CC(C)NCC(O)c2cccc(Cl)c2)cc1` (stereo not given), for which the figures for the inhibition in experiment [1], in experiment [2] and in experiment [3] were 6.3%, 2.29% and 0.1%, respectively.

Turning to `CN1C2CCC1c1cc(NC(=O)c3cc(-c4ccc(Cl)cc4)cs3)ccc12` (stereo not given), the inhibition in experiment [1] is 8.89%; in experiment [2] it was 9.62%; in experiment [3], 8.52%.

Take `O=C(/C=C/c1ccccc1Cl)NC1CCC(CN2CCC(c3c[nH]c4ccccc34)CC2)CC1` (stereo not given): the inhibition in experiment [1] was 2.44% and 5.03%; in experiment [2] it was 0.61% and 3.12%; in experiment [3] it was -3.81% and 6.89%.

Turning to `CN(C)CCC(=O)c1ccccc1`, the results for the inhibition in experiment [1], in experiment [2] and in experiment [3] were 3.21%, 4.48% and 1.99%, respectively.

Consider `O=C(CSc1ccc(Cl)cc1)NC1CCC(CN2CCC(c3c[nH]c4ccccc34)CC2)CC1` (stereo not given), for which the inhibition in experiment [1] amounted to 5.29%; in experiment [2], 1.76%; in experiment [3] it was 2.72%.

Consider `CN(C)CCCOc1ccc(CN2CCC(c3c[nH]c4ccc(NCC5CCCCC5)cc34)CC2)cc1`, for which the inhibition in experiment [1] amounted to 3.02%; in experiment [2], 3.5%; in experiment [3], 3.06%.

With `Cc1[nH]c2ccccc2c1C1=CCN(CCCCC23CCCc4cccc(c42)NC3=O)CC1` (stereo not given), the inhibition turned out to be 2.64% in experiment [1], 2.98% in experiment [2] and 2.47% in experiment [3].

On to `O=C(Nc1ccccc1OC(F)(F)F)NC1CCC(CN2CCC(c3c[nH]c4ccccc34)CC2)CC1` (stereo not given), for which the inhibition is 2.64% and 17.3% in experiment [1]; 3.83% and 26.1% in experiment [2]; 0.62% and 10.3% in experiment [3].

Consider `Oc1ccc(Cl)cc1CN1CCC(CCOC(c2ccccc2)c2ccc(Cl)cc2)CC1` (stereo not given), for which the inhibition in experiment [1] stood at 46.7%; in experiment [2], 25.3%; in experiment [3], 5.18%.

For `O=C(NC1CCC(CN2CCC(c3c[nH]c4ccccc34)CC2)CC1)c1cc(-c2ccc(F)cc2F)ccc1O` (stereo not given), the inhibition was 0.76% in experiment [1], 0.13% in experiment [2] and 0.42% in experiment [3].

For `COc1ccc(C(=O)C2CC2CN2CC=C(c3c[nH]c4cccc(Br)c34)CC2)cc1` (stereo not given), the inhibition was 4.26% in experiment [1], 2.54% in experiment [2] and 2.11% in experiment [3].

Regarding `COc1cc2nc(N(C)C3CCN(Cc4ccccc4)CC3)nc(N)c2cc1OC`, the inhibition in experiment [1] was 69.8%; in experiment [2], 46.7%; in experiment [3] it was 25%.

Consider `CC(C)c1ccc(C=CC(=O)NC2CCC(CN3CCC(c4c[nH]c5ccccc45)CC3)CC2)cc1` (stereo not given), for which the inhibition in experiment [1] was 2.2%; in experiment [2] it was 1.4%; in experiment [3] it was 2.47%.

Turning to `O=C(Nc1cc(C(F)(F)F)cc(C(F)(F)F)c1)N1CCC(CN2CCC(c3c[nH]c4ccccc34)CC2)CC1`, the inhibition in experiment [1] worked out at 2.61%; in experiment [2], 3.46%; in experiment [3], 1.9%.

Consider `S=C(Nc1ccc2c(c1)OCCO2)NC1CCC(CN2CCC(c3c[nH]c4ccccc34)CC2)CC1` (stereo not given), for which the inhibition is 0.68% and -2.92% in experiment [1]; -3.08% and -1.27% in experiment [2]; 4.46% and -3.36% in experiment [3].

As for `COc1ccc(CCNCc2ccc3nc(N)cc(C)c3c2)cc1`, the inhibition in experiment [1] was -3.73%; in experiment [2] it was -2.84%; in experiment [3], -2.66%.

For the molecule `CN(c1cc(NC(=O)c2ccc(F)cc2)ccn1)C1CCN(Cc2cccc(O)c2)CC1`, the inhibition in experiment [1] stood at 2.68%; in experiment [2] it was 4.98%; in experiment [3], 6.32%.

With `O=C(Cc1cc(=O)oc2cc(O)ccc12)NC1CCC(CN2CCC(c3c[nH]c4ccccc34)CC2)CC1` (stereo not given), the inhibition in experiment [1] was found to be 2.39%; in experiment [2], 2.2%; in experiment [3] it was 2.14%.
